The text below walks through data of PubChem BioAssay (NCI).

The panel holds about 83,000 compounds, 20% with a hit somewhere; the sample as a whole holds those more often.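 In brief: 96-well plates, 48 h treatment, single concentration, percent growth endpoint.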 Unmarked numbers belong to inactive results. Active and inactive are the calls of the source. How the source made its calls: active means growth percent below 10; inactive means the rest.

Common to all, as to experiment: NCI-60 one-dose screen, 48 h (100 = growth as untreated, 0 = no growth, -100 = all killed)
One test has as its system NCI-H23 lung. As to conditions: 10 µM unless noted.
Another test has as its system NCI-H226 lung. The following applies: 10 µM unless noted.
The next test relates to NCI-H322M lung. The following applies: 10 µM unless noted.
Another test relates to HOP-62 NSCLC. The following applies: 10 µM unless noted.
In another test the test system is NCI-H460 lung. As to conditions: 10 µM unless noted.
The next test relates to HOP-92 NSCLC. As to conditions: 10 µM unless noted.
Another test has as its system NCI-H522 lung. The following applies: 10 µM.
The next test concerns 786-0 renal. The following applies: 10 µM unless noted.
For a further test, the system named is COLO 205 colon. As to conditions: 10 µM unless noted.
Another test has as its system K-562 leukemia. As to conditions: 10 µM unless noted.
Another test deals with MALME-3M melanoma. As to conditions: 10 µM unless noted.
A further test has as its system MDA-MB-231 breast. As to conditions: 10 µM unless noted.
A further test deals with SF-268 CNS. As to conditions: 10 µM unless noted.
The subject of a further test is SF-295 CNS. As to conditions: 10 µM unless noted.
The subject of a further test is SF-539 CNS. The following applies: 10 µM unless noted.
The subject of a further test is UACC-257 melanoma. The following applies: 10 µM unless noted.
The next test deals with M14 melanoma. The following applies: 10 µM unless noted.
A further test concerns DU-145 prostate. The following applies: 10 µM unless noted.
For another test, the system named is RXF 393 renal. As to conditions: 10 µM unless noted.

For the compound `COc1ccc2c(c1)CC/C(=C\c1ccc(OCC(=O)Nc3nc4ccccc4s3)cc1)C2=O`, the growth in the test on NCI-H23 lung was 79.5%; in the test with NCI-H226 lung, 90.4%; in the test on NCI-H322M lung, 98.6%; with HOP-62 NSCLC it was 83.2%; with NCI-H460 lung it was 113%; in the test on HOP-92 NSCLC, 61.1%. For the same compound, the growth in the test on NCI-H522 lung is 85.4%; with 786-0 renal, 92.3%; with COLO 205 colon it was 122%; in the test with K-562 leukemia, 84.7%; in the test on MALME-3M melanoma, 92.5%; in the test on MDA-MB-231 breast, 82.5%. The growth was 89.6% in the test with SF-268 CNS; 95% with SF-295 CNS; 73.7% with SF-539 CNS; 96.5% in the test on UACC-257 melanoma; 89% in the test with M14 melanoma.

As for `C=CCNC(=O)/C(=C/c1cccc([N+](=O)[O-])c1)NC(=O)c1ccccc1`, the growth is 98.6% in the test with NCI-H23 lung; 90.5% in the test on NCI-H226 lung; 107% in the test with NCI-H322M lung; 92.4% in the test on HOP-62 NSCLC; 111% in the test on NCI-H460 lung; 91.9% with HOP-92 NSCLC. The growth in the test with NCI-H522 lung is 97.5%; with 786-0 renal, 84.7%; with COLO 205 colon, 120%; with DU-145 prostate, 116%; with K-562 leukemia, 108%; with MALME-3M melanoma it was 102%. For the same compound, the growth in the test on MDA-MB-231 breast was 116%; in the test with SF-268 CNS, 99%; in the test with SF-295 CNS, 103%; in the test on SF-539 CNS, 92.5%; with UACC-257 melanoma, 7.53% (active); in the test on M14 melanoma it was 88.8%.

`O=C(N/N=C/c1cccc([N+](=O)[O-])c1)c1ccc(Br)o1`: the growth in the test on NCI-H23 lung was 102%; with NCI-H226 lung, 109%; in the test with NCI-H322M lung it was 105%; in the test with HOP-62 NSCLC it was 106%; with NCI-H460 lung, 114%; in the test with HOP-92 NSCLC it was 85.7%. Besides, the growth in the test with NCI-H522 lung is 85.7%; in the test on 786-0 renal it was 92.5%; in the test with COLO 205 colon it was 97.9%; in the test with DU-145 prostate, 103%; in the test with MALME-3M melanoma it was 115%; with MDA-MB-231 breast, 115%. In addition, the growth in the test with RXF 393 renal is 104%; in the test with SF-268 CNS, 104%; in the test with SF-295 CNS, 111%; in the test with SF-539 CNS, 98.4%; in the test with M14 melanoma it was 99.8%.

For `Cc1cn(C(C=O)OC(C=O)CO)c(=O)[nH]c1=O` (stereo not drawn), the growth in the test on NCI-H23 lung is 107%; in the test on NCI-H226 lung, 105%; in the test with NCI-H322M lung it was 106%; in the test on HOP-62 NSCLC, 102%; in the test on NCI-H460 lung, 105%; with HOP-92 NSCLC, 104%. The growth is 98% with NCI-H522 lung; 107% in the test with 786-0 renal; 109% in the test on COLO 205 colon; 108% in the test on DU-145 prostate; 104% with K-562 leukemia; 98.8% in the test with MALME-3M melanoma. Besides, the growth with MDA-MB-231 breast was 108%; in the test with SF-268 CNS, 113%; in the test on SF-295 CNS, 102%; in the test on SF-539 CNS, 104%; with UACC-257 melanoma, 88%; in the test on M14 melanoma, 108%.

For `O=C(COc1ccc(/C=C2\Oc3ccc4ccccc4c3C2=O)cc1)c1ccc([N+](=O)[O-])cc1`, the growth in the test with NCI-H23 lung is 96.5%; with NCI-H226 lung, 105%; with NCI-H322M lung, 99.9%; in the test on HOP-62 NSCLC, 118%; in the test on NCI-H460 lung, 104%; with HOP-92 NSCLC it was 96.7%. For the same compound, the growth in the test with NCI-H522 lung is 49%; with 786-0 renal, 103%; in the test with COLO 205 colon it was 134%; in the test with K-562 leukemia, 79.4%; in the test on MALME-3M melanoma it was 85.8%; with MDA-MB-231 breast, 94.9%. Further, the growth in the test on SF-268 CNS is 96.9%; in the test on SF-295 CNS it was 105%; in the test on SF-539 CNS, 65.6%; in the test on UACC-257 melanoma, 94%; in the test with M14 melanoma, 92.8%.

For `C1CCC(C(CC2CCCCN2)C2CCCCC2)CC1` (stereo not drawn), the growth in the test with NCI-H23 lung was 9.26% (active); with NCI-H226 lung, 28%; in the test on NCI-H322M lung, 49.8%; in the test on HOP-62 NSCLC, -81.6% (active); in the test on NCI-H460 lung, -84.3% (active); in the test with HOP-92 NSCLC it was -2.64% (active). In addition, the growth in the test with NCI-H522 lung is -16.8% (active); in the test on 786-0 renal, -86.7% (active); with COLO 205 colon it was -63.6% (active); in the test with DU-145 prostate it was 14%; in the test with K-562 leukemia, -64.9% (active); in the test on MALME-3M melanoma it was -73.2% (active). Also, the growth with MDA-MB-231 breast was 1.11% (active); in the test with SF-268 CNS, 49.9%; with SF-295 CNS, -62.9% (active); with SF-539 CNS, -35.9% (active); in the test with M14 melanoma it was -88.2% (active).

With `O=c1ncc(-c2ccc(C(F)(F)F)cc2)c(NC2CCCCCC2)[nH]1`, the growth with NCI-H23 lung is 64.9%; in the test on NCI-H226 lung, 71.5%; in the test with NCI-H322M lung, 90.9%; with HOP-62 NSCLC, 64%; with NCI-H460 lung, 55.1%; with HOP-92 NSCLC, -2.61% (active). Also, the growth is 29% in the test on NCI-H522 lung; 76.7% with 786-0 renal; 46.2% in the test on COLO 205 colon; 78.5% with DU-145 prostate; 30% in the test with K-562 leukemia; -26.4% (active) in the test with MALME-3M melanoma. In addition, the growth in the test with MDA-MB-231 breast is 79%; with RXF 393 renal, 76.4%; in the test on SF-268 CNS it was 62.3%; with SF-295 CNS, 3% (active); with SF-539 CNS it was 91.7%; in the test on M14 melanoma it was 34.8%.

With `Cc1nn(-c2nc3ccccc3s2)c(C)c1Oc1ccccc1O`, the growth in the test with NCI-H23 lung is 109%; with NCI-H226 lung, 80.5%; in the test with NCI-H322M lung, 101%; in the test on HOP-62 NSCLC, 53.3%; with NCI-H460 lung it was 24.6%; in the test with HOP-92 NSCLC, 93.2%. Also, the growth in the test with NCI-H522 lung is 59.9%; with 786-0 renal, 89.2%; with COLO 205 colon, 92.3%; in the test with DU-145 prostate, 68.2%; in the test on K-562 leukemia, 31.8%; with MALME-3M melanoma it was 76.9%. Moreover, the growth in the test on MDA-MB-231 breast is 70.8%; in the test with SF-268 CNS, 60.5%; in the test with SF-295 CNS it was 58.8%; in the test with SF-539 CNS it was 60.9%; in the test on UACC-257 melanoma, 104%; in the test with M14 melanoma, 63.7%.

As to `CCN(Cc1cccc(S(=O)(=O)[O-])c1)c1ccc(C(=C2C=CC(=[N+](CC)Cc3cccc(S(=O)(=O)O)c3)C=C2)c2ccccc2S(=O)(=O)O)cc1`, the growth is 97.3% in the test with NCI-H23 lung; 93.8% in the test on NCI-H226 lung; 98.1% with NCI-H322M lung; 99.3% with HOP-62 NSCLC; 107% in the test with NCI-H460 lung; 87.3% with HOP-92 NSCLC. The growth in the test with NCI-H522 lung was 99.4%; in the test on 786-0 renal, 92.7%; in the test on COLO 205 colon, 107%; in the test with DU-145 prostate, 107%; in the test on K-562 leukemia it was 90.8%; in the test on MALME-3M melanoma, 118%. Besides, the growth was 100% with MDA-MB-231 breast; 106% in the test with RXF 393 renal; 94.6% with SF-268 CNS; 94.5% in the test on SF-295 CNS; 97.4% in the test on SF-539 CNS; 98.4% with M14 melanoma.
